Laboratory results from PubChem BioAssay (Tox21).
Results filed as inconclusive are left out. Active and inactive are the calls of the source. Unless noted, calls come from the whole dose curve; as a rule, active = well fitted curve in the direction sought with a large enough effect in the repeat runs; inconclusive = weak or mixed curves; inactive = no such curve, though single readings can be large; an effect the other way counts as inactive or inconclusive.

What was measured:
[1] = qHTS assay to identify small molecule antagonists of the estrogen related receptor (ERR) signaling pathway - cell viability counter screen (AID 1224818);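 note: series mostly up to about 46 µM; viability measured after 17.5 h of compound exposure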
How it was run: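 Cytotoxicity check run alongside the ERR antagonist screen: cells exposed to test compounds 17.5 h at 37 C, viability taken as CellTiter-Fluor fluorescence intensity.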

[2] = qHTS assay to identify small molecule agonists of the estrogen related receptor (ERR) signaling pathway (AID 1224820)
How it was run: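 An ERR cell line provided by NTP was seeded at 2,000 cells per well and allowed to settle for 6 h before compounds in DMSO were added. After 18 h at 37 C, luciferase activity was measured by One-Glo luminescence.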

[3] = system: estrogen-related receptor alpha (ERRalpha) with PGC-1alpha coactivator, human; assay: qHTS assay to identify small molecule antagonists of the estrogen related receptor signaling pathway with the pleiotropic PPARgamma coactivator (PGC) (AID 1224821; calls by dose curve;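 note: series mostly up to about 46 µM; lower luminescence signal means antagonism of PGC/ERR signalling; nearly all actives have a fitted effect of over 50% in size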)
How it was run: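 A PGC/ERR cell line supplied by NTP is seeded, allowed 6 h at 37 C, and treated with test compounds in DMSO for 18 h. Signal is then measured as luciferase luminescence using One-Glo.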

[4] = qHTS assay to identify small molecule antagonists of the estrogen related receptor signaling pathway with the pleiotropic PPARgamma coactivator (PGC) cell viability counter screen (AID 1224822;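 note: series mostly up to about 46 µM; viability read after 17.5 h compound exposure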)
How it was run: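 Viable cell signal (CellTiter-Fluor, 30 min, 37 C/5% CO2) was measured in PGC/ERR cells after a 17.5 h compound incubation.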

[5] = qHTS assay to identify small molecule agonists of the estrogen related receptor signaling pathway with the pleiotropic PPARgamma coactivator (PGC) (AID 1224823)
How it was run: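 Compounds dissolved in DMSO are added by pin tool to PGC/ERR cells that have settled for 6 h, and incubation continues 18 h at 37 C. Reporter output is measured as One-Glo luminescence.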

Measured: Potency

COc1ccc2[nH]cc(CCN)c2c1
inactive: all assays above
